Potency data for 44 molecules are collected here from PubChem BioAssay (NCATS).

The target in assay [1] is Aldehyde dehydrogenase, mitochondrial (Homo sapiens) (UniProt P05091). Description: qHTS for Inhibitors of the Aldehyde Dehydrogenase Family (ALDH2) Primary screen (AID 2061308). Further: nearly all actives have a fitted effect of over 55% in size.
In assay [2] the target is Retinaldehyde dehydrogenase 3 (Homo sapiens) (UniProt P47895). Description: qHTS for Inhibitors of the Aldehyde Dehydrogenase Family (ALDH1A3) Primary screen (AID 2061315).

Results filed as inconclusive are left out. Entries that show only a call come without a potency. Unmarked numbers belong to inactive results. Activity calls are given as the source filed them. The call rests on the fitted dose curve; in most records, active means well fitted curve in the direction sought with a large enough effect; inconclusive means small, poorly fitted or top-dose-only effect, or another doubt; inactive means no such curve, though single readings can be large; an effect the other way counts as inactive or inconclusive.

`C/C=C/c1ccc(O[C@@H]2O[C@H](CO)[C@@H](O)[C@H](O)[C@H]2O)c(OC)c1`: the Potency result in assay [1] and in assay [2] was “inactive” in each case.

In the case of `Cc1cc(NS(=O)(=O)c2ccc3c(c2)CCC(=O)N3)ccc1Cl`, the Potency entry in assay [1] and in assay [2] was “inactive” throughout.

For `COc1cccc(C2c3c(ncn(-c4cccc(Br)c4)c3=N)Oc3ccc4ccccc4c32)c1` (stereo not drawn), the Potency entry in assay [1] and in assay [2] was “inactive” throughout.

For `CCCCCC1CCC(C(=O)Nc2ccc(S(=O)(=O)Nc3nccs3)cc2)CC1` (stereo not drawn), the Potency result in assay [1] and in assay [2] was “inactive” throughout.

As to `Cc1cc2c(s1)c1cnn(Cc3ccc(F)c(F)c3F)c(=O)c1n2C`, the Potency result in assay [1] and in assay [2] was “inactive” throughout.

In the case of `Fc1ccc(-c2ccc(Nc3nc(-c4ccncc4)nc4ccccc34)cc2F)c(F)c1`, the Potency entry in assay [1] and in assay [2] was “inactive” throughout.

For `Cc1cccc(-c2nnc(C)n2CCCn2ccnc2)c1[N+](=O)[O-]`, the Potency entry in assay [1] and in assay [2] was “inactive” in each case.

For the molecule `O=C(/C=C/c1ccccc1Cl)Nc1cccc([S+](=O)([O-])Nc2ccccc2F)c1`, the Potency entry in assay [1] and in assay [2] was “inactive” each time.

`Cc1cc(C)nc(NC(=S)N2CCN(c3ccc([N+](=O)[O-])c4cccnc34)CC2)c1`: the Potency entry in assay [1] and in assay [2] was “inactive” each time.

With `C=C1C(=O)OC2C1CCC1(C)C(O)CC=C(C)C21` (stereo not drawn), the Potency entry in assay [1] and in assay [2] was “inactive” in each case.

For `Cc1ccc(C(=O)Nc2ccc(N3CCOCC3)cc2)cc1`, the Potency entry in assay [1] and in assay [2] was “inactive” in each case.

As to `CC(C)CCC[C@@H](C)[C@H]1CC[C@H]2[C@@H]3CC=C4C[C@@H](OC(=O)NCCN(C)C)CC[C@]4(C)[C@H]3CC[C@]12C`, the Potency entry in assay [1] and in assay [2] was “inactive” throughout.

On to `CC(C)(C)OC(=O)Cc1nnc(CNC(=O)c2ccccc2)s1`, for which the Potency result in assay [1] and in assay [2] was “inactive” in each case.

On to `O=C(OCC#CCSc1nnc(-c2cccc3ccccc23)o1)c1cc(F)c(F)c(F)c1`, for which the Potency result in assay [1] and in assay [2] was “inactive” throughout.

With `c1cncc(-c2ccc(CNc3nc(N4CCOCC4)nc4ccccc34)cc2)c1`, the Potency entry in assay [1] and in assay [2] was “inactive” each time.

On to `CCN(CC)CCCCn1c(-c2ccccc2)nc2c(N3CCOCC3)nc(C)nc21`, for which the Potency result in assay [1] and in assay [2] was “inactive” each time.

For `O=C(CN1C(=O)N/C(=C\c2cn(-c3cccc(C(=O)O)c3)cn2)C1=O)Nc1ccc(Cl)cc1`, the Potency entry in assay [1] and in assay [2] was “inactive” throughout.

`Cc1ccc(CNc2ncnc3ccc(-c4ccc(C(=O)N(C)C)o4)cc23)o1`: the Potency entry in assay [1] and in assay [2] was “inactive” throughout.

As for `COc1ccc(Cn2ncc3c4sc(C)cc4n(C)c3c2=O)cc1F`, the Potency result in assay [1] and in assay [2] was “inactive” each time.

On to `Cn1c2cc(C#N)sc2c2cnn(Cc3ccccc3F)c(=O)c21`, for which the Potency entry in assay [1] and in assay [2] was “inactive” in each case.

For the molecule `CC(=O)O[C@@H]1CC(C)=C2[C@H]1[C@H](C)CC[C@H]2/C=C(\C)C(=O)O`, the Potency entry in assay [1] and in assay [2] was “inactive” in each case.

With `O=S(=O)(Nc1nccs1)c1ccc(NCc2ccc(Cl)cc2O)cc1`, the Potency result in assay [1] and in assay [2] was “inactive” in each case.

As for `CC(C)(C)OC(=O)Nc1ncnc2c1C(c1ccccc1)c1c(ccc3ccccc13)O2` (stereo not drawn), the Potency result in assay [1] and in assay [2] was “inactive” in each case.

For the molecule `CCOC(=O)c1ccc(-n2c(C)cc(-c3nnc4n3CCCCC4)c2C)cc1`, the Potency result in assay [1] and in assay [2] was “inactive” each time.

In the case of `C(=Nc1cccnc1)c1cccs1`, the Potency entry in assay [1] and in assay [2] was “inactive” each time.

As for `CCOC(=O)c1cc2c([nH]1)CCCC2=O`, the Potency entry in assay [1] and in assay [2] was “inactive” throughout.

As to `C=C1C(=O)O[C@H]2[C@H]1CC/C(C)=C/CC[C@@]1(C)O[C@@H]21`, the Potency result in assay [1] and in assay [2] was “inactive” in each case.

Consider `CC(C)C(OC(=O)CNC(=O)c1ccccc1)C(=O)Nc1cc(C(F)(F)F)ccc1Cl` (stereo not drawn), for which the Potency result in assay [1] and in assay [2] was “inactive” throughout.

On to `O=C(Nc1ccc(-n2ccnc2)c(F)c1)Nc1nnc(-c2ccncc2)s1`, for which the Potency result in assay [1] and in assay [2] was “inactive” throughout.

As to `Nc1nc(NCc2ccc(-c3cccnc3)cc2)c2ccccc2n1`, the Potency entry in assay [1] and in assay [2] was “inactive” each time.

`Fc1cccc(Nc2nc(-c3ccncc3)nc3ccccc23)c1`: the Potency result in assay [1] and in assay [2] was “inactive” throughout.

`COc1ccc(NC(=O)c2ccc(-c3nc4ccccc4[nH]3)cc2)cc1OC`: the Potency result in assay [1] and in assay [2] was “inactive” in each case.

With `CC(C)(O)C1Cc2c(ccc(C(=O)CCc3ccccc3)c2O)O1` (stereo not drawn), the Potency entry in assay [1] and in assay [2] was “inactive” each time.

In the case of `O=C1c2ccccc2C(=O)N1c1nccs1`, the Potency entry in assay [1] and in assay [2] was “inactive” in each case.

`Cc1ccc(S(=O)(=O)Nc2cnccc2C(=O)Nc2ccc(-n3cncn3)cc2)cc1`: the Potency result in assay [1] and in assay [2] was “inactive” throughout.

As to `O=C(Nc1nnc(-c2ccco2)o1)c1ccncc1`, the Potency result in assay [1] and in assay [2] was “inactive” each time.

With `CCN(CC)CCn1c(-c2ccccc2)nc2c(N3CCOCC3)nc(C)nc21`, the Potency entry in assay [1] and in assay [2] was “inactive” throughout.

For `CC1CCC2(C(=O)OC3OC(COC4OC(CO)C(O)C(O)C4O)C(O)C(O)C3O)CCC3(C)C(=CCC4C5(C)CCC(O)C(C)(C(=O)O)C5CCC43C)C2C1(C)O` (stereo not drawn), the Potency entry in assay [1] and in assay [2] was “inactive” throughout.

For the molecule `FC(F)(F)c1ccc(-c2nc(NCc3ccc(-c4ccnc(C(F)(F)F)c4)cc3)c3ccccc3n2)cc1`, the Potency result in assay [1] and in assay [2] was “inactive” throughout.

As for `CCCCNc1nc(C)nc2c1nc(-c1ccccc1)n2CCCN1CCCCC1C` (stereo not drawn), the Potency entry in assay [1] and in assay [2] was “inactive” throughout.

For the molecule `CSc1ccc(CNc2ncnc3ccc(-c4c(C)noc4C)cc23)cc1`, the Potency entry in assay [1] and in assay [2] was “inactive” throughout.

As to `CCCn1c(C)nc2c(NCc3ccccc3)nc(C)nc21`, the Potency entry in assay [1] and in assay [2] was “inactive” in each case.

In the case of `S=c1[nH]c2ccccc2n1CCc1ccccc1`, the Potency result in assay [1] and in assay [2] was “inactive” in each case.

`COc1ccc2cc3c(NC(=O)c4ccco4)nn(C)c3nc2c1`: the Potency entry in assay [1] and in assay [2] was “inactive” each time.
